Screening results as filed in PubChem.
A549 tox: A549 cytotoxicity, counter-screen for Nrf2 inhibitors; AID 504648; 390,000 compounds, 0.16% hits; Potency, µM (series often up to 46 µM), inactives show at the top dose activity change, negative = cytotoxicity, actives largely listed as inhibitors; A549 ARE-Fluc cells, CellTiter-Fluor viability, 18-24 h; further: on the % scale 0 is the no-effect control and ±100 the full control effect
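A549 ARE-Fluc cells in 5% FBS OPTI-MEM, 5000 cells/well, rested 2 h then exposed to compounds in concentration-response for 18-24 h at 37 °C. Viability by CellTiter-Fluor fluorescence (Ex 405/Em 525) after 30 min; luciferase luminescence (BugLite, 15 min, RT) read afterwards.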
Rango complex inh: inhibitors of Rango-importin beta complex formation; 340,000 compounds, 0.031% hits; Potency, µM (top dose mostly 92.2 µM), for the others: at the top dose inhibition of complex formation; Rango CFP/YFP FRET sensor + importin beta, 45 min; AID 540263; Q14974; calls by dose curve;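 further: 0% = DMSO wells and 100% = buffer wells lacking importin beta; nearly all actives have a fitted effect of over 15% in size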
Target sequence (Q14974 whole entry, looked up): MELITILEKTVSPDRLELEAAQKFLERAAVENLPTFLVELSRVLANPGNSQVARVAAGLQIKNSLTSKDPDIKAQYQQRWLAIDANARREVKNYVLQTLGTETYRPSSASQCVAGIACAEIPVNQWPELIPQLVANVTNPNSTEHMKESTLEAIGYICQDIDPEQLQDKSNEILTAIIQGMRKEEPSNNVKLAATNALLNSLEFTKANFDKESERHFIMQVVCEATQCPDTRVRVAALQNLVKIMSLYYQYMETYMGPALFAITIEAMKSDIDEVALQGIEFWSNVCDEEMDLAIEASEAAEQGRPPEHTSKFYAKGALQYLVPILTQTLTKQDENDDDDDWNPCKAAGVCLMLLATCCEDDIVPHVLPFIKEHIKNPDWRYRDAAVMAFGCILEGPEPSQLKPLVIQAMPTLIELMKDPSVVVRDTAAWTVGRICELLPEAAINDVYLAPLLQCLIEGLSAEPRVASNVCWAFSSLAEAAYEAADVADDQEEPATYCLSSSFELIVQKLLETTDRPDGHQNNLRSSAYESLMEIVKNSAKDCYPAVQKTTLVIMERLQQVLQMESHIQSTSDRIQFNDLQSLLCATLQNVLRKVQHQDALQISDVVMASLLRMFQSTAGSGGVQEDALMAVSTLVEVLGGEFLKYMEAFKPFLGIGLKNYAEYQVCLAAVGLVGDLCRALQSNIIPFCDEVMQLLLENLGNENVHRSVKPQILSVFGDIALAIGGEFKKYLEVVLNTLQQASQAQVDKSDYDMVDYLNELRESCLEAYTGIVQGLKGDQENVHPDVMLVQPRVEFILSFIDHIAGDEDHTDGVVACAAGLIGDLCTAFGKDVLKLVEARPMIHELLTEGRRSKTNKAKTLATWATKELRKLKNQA
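FRET biosensor Rango (snurportin 1 IBB between N-terminal EYFP and C-terminal Cerulean), 50 nM in PBS/1 mM DTT/0.02% Tween-20/0.1% BSA, preincubated 5 min RT with compound; 0.125 microM importin beta added, 45 min RT, CFP/YFP FRET ratio read.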
Nrf2 inh: blocks Nrf2 signaling. A549 ARE-Fluc reporter, luciferase luminescence, 18-24 h. Potency, µM (doses to about 46 µM), without a hit: at the top dose activity change, negative = inhibition, actives largely listed as inhibitors. 360,000 compounds, 2.1% hits. AID 504444; further: on the % scale 0 is the no-effect control and ±100 the full control effect; nearly all actives have a fitted effect of over 60% in size
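Nrf2 activity is the BugLite luminescence, read 15 min after reagent at room temperature, following CellTiter-Fluor cytotoxicity readout (30 min, 37C). Compound titrations were applied for 18-24 h to 5000 A549 ARE_Fluc cells/well in 5% FBS OPTI-MEM.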
Nrf2 activator: activators of Nrf2 (ARE) signaling; AREc32 ARE-luciferase reporter (MCF7-derived line), luminescence, 24 h; Potency, µM (titrated, usually from 46.1 µM), inactives show at the highest dose activation, most hits filed as activators; 410,000 compounds, 0.31% hits; AID 624171; further: % of control where 0% means no effect; nearly all actives have a fitted effect of over 65% in size
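Cells of the AREc32 ARE-luciferase line are plated in OPTI-MEM containing 5% FBS and left overnight at 37 deg C. Compounds are pinned in, incubation continues 24 hr, and firefly luciferase signal is then measured.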
Rango release inh: inhibitors of RanGTP-induced Rango-importin beta complex dissociation. AID 540253. Biochemical FRET Rango-importin beta, RanGTP-induced dissociation. 340,000 compounds, 0.071% hits. Potency, µM (titrated, usually from 46.1 µM), for the others: at the highest dose activity change, negative = inhibition; calls by dose curve; further: % of control where 0% means no effect; nearly all actives have a fitted effect of over 45% in size
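Two FRET readings bracket the reaction: one 5 min after compound meets Rango–importin beta, another 45 min after RanGTP-RCC1 (0.6 uM Ran, 0.2 uM RCC1, 2 mM GTP) is added. Only the second defines inhibition.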
The depositor's hits bear a star; ? = inconclusive; / = no result shown; ! = not active in a repeat; [ ] = another dose, or the depositor's remark. Shown are actives, neighbours in structure and some others; about 2.3% of the full set was active somewhere. Unless noted, the call rests on the fitted dose curve; in most records, active means well fitted curve in the direction sought with a large enough effect; inconclusive means small, poorly fitted or top-dose-only effect, or another doubt; inactive means no such curve, though single readings can be large; an effect the other way counts as inactive or inconclusive. Potency means the concentration at half of the fitted maximal effect.

SMILES	A549 tox	Rango complex inh	Nrf2 inh	Nrf2 activator	Rango release inh
CCCCn1c(N)c(N(CCOC)C(=O)c2ccc(-c3ccc(C(C)=O)cc3)o2)c(=O)[nH]c1=O	-1%	?	?	4%	-13%
Cc1ccc(C(=O)NCCN(C)C)c(C)c1	-2%	-1%	12%	0%	3%
O=C(Nc1ccccc1)c1ccc(S(=O)(=O)NCc2ccco2)cc1	-8%	2%	/	3%	11%
COC(=O)N/N=C/c1ccc([N+](=O)[O-])s1	10µM*	1%	6.5µM*	21%	-13%
O=[S+]([O-])(c1ccc(N2CCOCC2)nc1)N1CCN([S+](=O)([O-])c2c(F)cccc2F)CC1	-1%	/	-20%	/	/
CC(C)CCNC(=O)C(c1ccco1)N(Cc1ccccc1)C(=O)c1snc(C(N)=O)c1N (centres undefined)	3%	2%	-3%	0%	1%
Cc1ccccc1S(=O)(=O)Cc1ccc(C(=O)N2CC(C)CC(C)C2)o1 (centres undefined)	2%	-6%	9%	0%	-2%
Cc1ccc(OCCn2c(C3CC(=O)N(Cc4ccc(F)cc4)C3)nc3ccccc32)c(C)c1 (centres undefined)	-1%	/	23µM*	-4%	/
CS(=O)(=O)N1CCC(Oc2cccc(C(=O)NCCCC3CCCC3)c2)CC1	-12%	1%	26µM*	0%	0%
CCCN(CC(=O)Nc1ccccc1OC)C(=O)CC1CCCC1	8%	0%	-15%	0%	12%
Cc1ccc(C)c(S(=O)(=O)N2CCCC2CNC(=O)c2ccc([N+](=O)[O-])cc2)c1 (centres undefined)	-1%	5%	18µM*	0%	12%
O=[N+]([O-])c1cc2ccccc2c(O)c1O	/	/	/	12%	/
CCCN(CCC)C(=O)CSc1nc2n[nH]c(C)c2c(=N)n1-c1ccc(OC)cc1	?	-2%	18µM*	-1%	11%
CC(=O)c1cn(CCOc2cc(C)ccc2C)c2ccccc12	-1%	-3%	6.5µM*	2%[9.22 µM]	-10%
Cc1cc(C)nc(NC(=O)/C=C/c2ccccc2Cl)n1	-6%	2%	/	8.9µM*	4%
Nc1c(-c2ccccc2)c(CSc2nc3ccccc3[nH]2)nn1-c1ccc(Cl)cc1	?	0%	?	0%	3%
NS(=O)(=O)c1ccc(N2N=C(c3ccccc3)CC2c2ccccc2)cc1 (centres undefined)	-3%	?	?	4%	-13%
Cc1nc2ccc(NS(=O)(=O)c3cccc([N+](=O)[O-])c3)cc2s1	-12%	-3%	18µM*	8%	1%
O=c1cc(-c2ccc(O)cc2)oc2c1ccc1ccccc12	-8%	?	?	0%	?
NC(=O)c1cc2c3ccccc3ccn2c1-c1ccccc1	-10%	-3%	12%	10µM*	?
Cc1nc(N2CCN(c3ccccn3)CC2)c2c(C)c(C(=O)Nc3ccccc3F)sc2n1	-16%	-2%	16µM*	0%	-14%
C=CCN(C(=O)CCC(=O)Nc1cc(C)on1)C(C(=O)NC1CCCC1)c1ccc(OC)cc1OC (centres undefined)	2%	3%	1%	3%	11%
O=C(CSCC(=O)Nc1nc(-c2ccc3c(c2)OCO3)cs1)Nc1nccs1	2%	3%	21µM*	3%	0%
CC1=C(C(=O)OCc2ccc(C)cc2)C(c2cccc(F)c2F)CC(=O)N1 (centres undefined)	-1%	/	23µM*	0%	/
COc1ccc(-c2noc(CSc3nnc(C)n3-c3cccc(C)c3)n2)cc1	-7%	/	?	6%	/
SMILES	A549 tox	Rango complex inh	Nrf2 inh	Nrf2 activator	Rango release inh
COc1ccc(Nc2nc(N3CCCC3)c3ccccc3n2)cc1	-16%	1%	?	-2%	5%
CCS(=O)(=O)c1c(Nc2ccc(F)c(Cl)c2)sc(C(=O)c2ccccc2)c1N	?	/	21µM*	10%	/
Cc1noc(C)c1CSc1nc2ccccc2nc1NS(=O)(=O)c1ccc(Cl)cc1	?	-1%	9.2µM*	0%	-1%
O=C(N/N=C/C(Cl)=C/c1ccccc1)c1cnccn1	-3%	-1%	?	11µM*	0%
O=C(COC(=O)C1CCN(c2ccc(C(F)(F)F)cn2)CC1)Nc1cc(F)ccc1F	-11%	0%	19%	0%	-4%
CC(CNC(=O)C1CCN(C(=O)N2CCOc3ccc(Cl)cc32)CC1)c1ccccc1 (centres undefined)	-25%	/	?	4%	/
CCn1cc(S(=O)(=O)N2CCN(c3ccc(Cl)cc3)CC2)cn1	-14%	0%	12µM*	0%	-5%
Cc1c(Cl)cccc1NC(=O)CC(c1cccs1)N1Cc2ccccc2C1=O (centres undefined)	-11%	/	16%	1%	/
O=C(Nn1c(C2CCCCC2)nc2ccccc2c1=O)c1ccc([N+](=O)[O-])cc1	?	-2%	23µM*	4%	-10%
CC(OC(=O)c1ccc(NC(=O)CC#N)cc1)C(=O)NC(c1ccccc1)c1ccccc1 (centres undefined)	2%	-1%	10%	0%	-6%
COc1cc(NC(=O)c2ccco2)c(OC)cc1NC(=O)c1cc(OC)c(OC)c(OC)c1	8%	?	-9%	0%	-5%
O=C1C(=Cc2cccs2)Oc2ccccc21	0%	?	-13%	11µM*	?
CSc1nn(Cc2ccc(C)cc2)c(N)c1S(=O)(=O)c1ccccc1	-1%	/	16µM*	1%	/
COc1ccc(CN2CCN(S(=O)(=O)c3ccc(F)cc3)CC2)cc1OC	-7%[1.84 µM]	4%	?	0%	-16%
CCCN1C(C(=O)c2ccccc2)=C(OC(=O)COc2ccc(C)cc2)c2ccccc2S1(=O)=O	?	/	18µM*	-2%	/
C=CCc1cccc(CNc2cnc3ccccc3c2)c1O	3%	3%	23µM*	12%	2%
COC(=O)C1CCN(C(=O)/C=C/c2ccc(OC)cc2)CC1	-4%	-3%	?	0%	-11%
O=C(Cn1cc2c(n1)CCCCC2)Nc1ccccc1Br	0%	-2%	15%	2%	-1%
CCOc1ccccc1CNC(=O)C1CCCN(c2nnc(C)c3c(C)n(-c4ccccc4)nc23)C1 (centres undefined)	?	-2%	23µM*!	3%	-8%
Cc1ccc(CNC(=O)CNC(=S)N(Cc2ccccc2)Cc2cccnc2)cc1	0%	-2%	4%	0%	5%
COc1ccc(CNc2ncnc3sccc23)cc1	-1%	-2%	10µM*	2%	-15%
O=C(NCCc1ccccc1)c1sc2ncccc2c1-n1cccc1	0%	/	/	16%	/
COc1ccc(-c2nc(Cn3c(=O)cc(-c4ccccc4)c4c(C)nn(C)c43)c(C)o2)cc1OC	4%	/	?	0%	/
CCCCOc1cccc(C(=O)Nc2cc(NC(=O)c3ccco3)ccc2OC)c1	-11%	/	23µM*	4%	/
